Reference: PubChem BioAssay
Calls of active or inactive are those of the source. Unless noted, how the calls were made is not given here.

Columns and labels:
[1] = test system: Wnt5a (protein binding on small-molecule microarray); experiment: small molecules binding Wnt5a protein – biophysical, small-molecule microarray, 635/667 nm fluorescence, primary screen (AID 1142); details: 635 nm fluorescence, higher = more signal;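 further: fluorescence read at 667 nm with signal to noise per printed feature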
[2] = ATP-based viability of Huh7 replicon cells – cell-based, CellTiter-Glo luminescence, basal, 48 h, cytotoxicity control for HCV replication inhibitor project, primary screen (AID 1143); details: higher = more signal, called active from +8 up or from −8 down;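 further: Huh7 hepatoma cells carrying a hepatitis C replication reporter with no stimulus; test concentration not given here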
[3] = Pseudomonas biofilm growth suppression – PAO1 strain, BacTiter-Glo luminescence, LB-PBS, primary screen (AID 1144); details: P. aeruginosa PAO1 biofilm, 12 h, higher = more signal
[4] = basal CRE-LacZ reporter activity in PC12 – cell-based, unstimulated, primary screen (AID 1145); details: no forskolin, luminescence, 4.5 h, higher = more signal, called active from +8 up or from −8 down
[5] = forskolin-driven CRE-LacZ activity in PC12 – cell-based, CRE-LacZ reporter, forskolin-stimulated, primary screen (AID 1146); details: luminescence, 4.5 h, higher = more signal, called active from +8 up or from −8 down;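 further: PC12 cells with 6xCRE LacZ reporter stimulated by forskolin 10 µM; beta-galactosidase reporter signal reflecting CREB driven transcription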
[6] = biological target: Streptavidin (Streptomyces avidinii) (UniProt P22629); experiment: compounds binding control protein streptavidin – biophysical, small-molecule microarray, 635/667 nm fluorescence, artefact control for SMM compound annotation, primary screen (AID 1147); details: higher = more signal;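 further: signal reflects streptavidin binding to arrayed compounds as a control protein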
Streptavidin (Streptomyces avidinii), sequence (P22629 whole entry, looked up): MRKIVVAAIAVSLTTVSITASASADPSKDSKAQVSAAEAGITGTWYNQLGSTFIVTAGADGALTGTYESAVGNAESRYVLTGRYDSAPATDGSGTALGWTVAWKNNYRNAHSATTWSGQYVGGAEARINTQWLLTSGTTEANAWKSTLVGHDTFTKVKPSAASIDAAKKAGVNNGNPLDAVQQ

[7] = probe aInhba binding on compound microarray – biochemical, small-molecule microarray, 635/667 nm fluorescence, primary screen (AID 1148); details: higher = more signal;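 further: score merges 667nm spot fluorescence with signal-to-noise for antibody binding to printed compounds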
[8] = biological target: Torsin-1A (Homo sapiens) (UniProt O14656); experiment: TOR1A wild-type binding on microarray – cell lysate, small-molecule microarray, lysate, 635/667 nm, primary screen (AID 1149); details: COS7 hTOR1A-WT lysate, 635 nm fluorescence, higher = more signal
Torsin-1A (Homo sapiens), sequence (O14656 whole entry, looked up): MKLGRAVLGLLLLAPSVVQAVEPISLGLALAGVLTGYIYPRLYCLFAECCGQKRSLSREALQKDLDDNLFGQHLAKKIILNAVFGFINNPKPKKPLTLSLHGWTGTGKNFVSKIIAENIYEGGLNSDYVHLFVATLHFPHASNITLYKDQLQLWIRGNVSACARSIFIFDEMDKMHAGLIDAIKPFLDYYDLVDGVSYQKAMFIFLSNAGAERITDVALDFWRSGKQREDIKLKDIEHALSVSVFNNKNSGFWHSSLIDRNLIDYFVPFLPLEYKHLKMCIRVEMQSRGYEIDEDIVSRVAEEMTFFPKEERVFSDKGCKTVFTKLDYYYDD

[9] = biological target: Torsin-1A (Homo sapiens) (UniProt O14656); experiment: torsin A mutant lysate binding on microarrays – cell lysate, small-molecule microarray, COS7 lysate, 635/667 nm fluorescence, primary screen (AID 1150); details: COS7 hTOR1A mutant lysate, 635 nm fluorescence, higher = more signal;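 further: score pools 667 nm emission and signal to noise measuring lysate protein binding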
[10] = test system: Sonic hedgehog protein (Shh); experiment: Sonic hedgehog microarray binding compounds – biochemical, small-molecule microarray, 635/667 nm fluorescence, primary screen (AID 1151); details: 635 nm fluorescence, higher = more signal;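 further: Shh protein binding to compounds spotted on small-molecule microarray slides; score combines spot fluorescence intensity with signal-to-noise across triplicate slides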
[11] = optical density shifts of acrAB sulA E. coli – strain DRC41, OD650, 48 h, E. coli filamentation inducer project, primary screen (AID 1152); details: higher = more signal, called active from +8 up or from −8 down;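 further: E. coli MC1000 strain DRC41 lacking acrAB efflux pump and sulA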
[12] = probe aLefty1 binding on compound microarray – biochemical, small-molecule microarray, 635/667 nm fluorescence, primary screen (AID 1153); details: higher = more signal;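 further: score merges spot fluorescence with signal-to-noise ratio from the scanned slide images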
[13] = plasmodial surface anion channel blockers, osmotic lysis – cell-based, P. falciparum Indochina, OD700, 1 h, primary screen (AID 1154); details: P. falciparum Indochina infected RBC osmotic lysis, higher = more signal, called active from +8 up or from −8 down
[14] = plasmodial surface anion channel blockers, osmotic lysis – cell-based, P. falciparum Indochina, OD700, 2 h, primary screen (AID 1155);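 further: lysis reports solute entry through the parasite surface anion channel PSAC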; details: P. falciparum Indochina infected erythrocytes, higher = more signal, called active from +8 up or from −8 down
[15] = changes in parasitized red cell lysis, either direction – P. falciparum Indochina, OD700, 3 h, PSAC antagonist project, primary screen (AID 1156); details: P. falciparum-infected erythrocytes, osmotic lysis, higher = more signal, called active from +8 up or from −8 down
[16] = plasmodial surface anion channel blockers, osmotic lysis – cell-based, P. falciparum Indochina, OD700, 18 h, primary screen (AID 1157); details: P. falciparum Indochina infected erythrocytes, osmotic lysis OD700, 18 h; higher = more signal, called active from +8 up or from −8 down
[17] = S6 kinase pathway phospho-S6 level changes – cell-based, A549, cytoblot, luminescence, serum-stimulated, primary screen (AID 1158); details: 5 h, higher = more signal;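 further: serum-stimulated A549 lung adenocarcinoma cells; signal is phosphorylated S6 detected by cytoblot immunostaining with HRP secondary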
[18] = biological target: NADPH oxidase 2 (Homo sapiens) (UniProt P04839); experiment: compounds shifting NOX2 Amplex Red fluorescence – cell-based, HEK293-NOX2, PMA-stimulated, NOX inhibitor project, primary screen (AID 1159); details: 45 min, higher = more signal, called active from +8 up or from −8 down; further: test concentration not given here
NADPH oxidase 2 (Homo sapiens), sequence (P04839 whole entry, looked up): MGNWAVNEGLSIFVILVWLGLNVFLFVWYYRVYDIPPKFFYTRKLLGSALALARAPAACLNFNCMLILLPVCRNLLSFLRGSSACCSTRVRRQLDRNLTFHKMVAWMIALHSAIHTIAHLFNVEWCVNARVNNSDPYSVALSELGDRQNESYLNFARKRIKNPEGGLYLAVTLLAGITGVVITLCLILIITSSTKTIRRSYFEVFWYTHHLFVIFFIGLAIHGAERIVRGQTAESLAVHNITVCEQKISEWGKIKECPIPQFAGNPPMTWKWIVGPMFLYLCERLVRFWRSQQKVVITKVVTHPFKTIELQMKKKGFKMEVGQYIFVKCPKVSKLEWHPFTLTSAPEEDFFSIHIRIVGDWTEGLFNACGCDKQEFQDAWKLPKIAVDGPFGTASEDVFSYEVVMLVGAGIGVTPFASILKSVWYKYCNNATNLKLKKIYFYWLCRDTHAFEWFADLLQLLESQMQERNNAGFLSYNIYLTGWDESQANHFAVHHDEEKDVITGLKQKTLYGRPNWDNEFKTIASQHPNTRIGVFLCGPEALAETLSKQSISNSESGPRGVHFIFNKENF

[19] = biological target: NADPH oxidase 4 (Homo sapiens) (UniProt Q9NPH5); experiment: compounds shifting NOX4 Amplex Red fluorescence – cell-based, HEK293-NOX4, tetracycline-induced, NOX inhibitor project, primary screen (AID 1160); details: HEK293-NOX4, Amplex Red H2O2 fluorescence, 45 min; higher = more signal, called active from +8 up or from −8 down
NADPH oxidase 4 (Homo sapiens), sequence (Q9NPH5 whole entry, looked up): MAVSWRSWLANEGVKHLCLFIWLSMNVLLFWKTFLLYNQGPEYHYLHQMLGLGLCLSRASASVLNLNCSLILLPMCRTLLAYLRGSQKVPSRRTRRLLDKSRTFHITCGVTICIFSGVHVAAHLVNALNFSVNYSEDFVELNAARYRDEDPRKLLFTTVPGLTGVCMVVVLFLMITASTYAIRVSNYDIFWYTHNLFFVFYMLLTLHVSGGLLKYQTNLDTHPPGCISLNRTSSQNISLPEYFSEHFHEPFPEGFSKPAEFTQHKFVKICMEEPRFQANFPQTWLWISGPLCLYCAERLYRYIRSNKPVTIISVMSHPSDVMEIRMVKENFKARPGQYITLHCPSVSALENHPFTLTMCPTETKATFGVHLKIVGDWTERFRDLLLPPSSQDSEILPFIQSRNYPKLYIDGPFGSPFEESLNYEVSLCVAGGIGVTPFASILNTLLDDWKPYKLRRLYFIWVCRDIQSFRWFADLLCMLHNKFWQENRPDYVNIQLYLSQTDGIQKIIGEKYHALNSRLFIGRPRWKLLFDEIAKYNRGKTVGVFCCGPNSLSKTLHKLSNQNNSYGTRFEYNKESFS

[20] = biological target: NADPH oxidase 5 (Homo sapiens) (UniProt Q96PH1); experiment: compounds shifting NOX5 Amplex Red fluorescence – cell-based, HEK293-NOX5, NOX inhibitor project, primary screen (AID 1161); details: HEK293-NOX5, ionomycin, 45 min, higher = more signal
NADPH oxidase 5 (Homo sapiens), sequence (Q96PH1 whole entry, looked up): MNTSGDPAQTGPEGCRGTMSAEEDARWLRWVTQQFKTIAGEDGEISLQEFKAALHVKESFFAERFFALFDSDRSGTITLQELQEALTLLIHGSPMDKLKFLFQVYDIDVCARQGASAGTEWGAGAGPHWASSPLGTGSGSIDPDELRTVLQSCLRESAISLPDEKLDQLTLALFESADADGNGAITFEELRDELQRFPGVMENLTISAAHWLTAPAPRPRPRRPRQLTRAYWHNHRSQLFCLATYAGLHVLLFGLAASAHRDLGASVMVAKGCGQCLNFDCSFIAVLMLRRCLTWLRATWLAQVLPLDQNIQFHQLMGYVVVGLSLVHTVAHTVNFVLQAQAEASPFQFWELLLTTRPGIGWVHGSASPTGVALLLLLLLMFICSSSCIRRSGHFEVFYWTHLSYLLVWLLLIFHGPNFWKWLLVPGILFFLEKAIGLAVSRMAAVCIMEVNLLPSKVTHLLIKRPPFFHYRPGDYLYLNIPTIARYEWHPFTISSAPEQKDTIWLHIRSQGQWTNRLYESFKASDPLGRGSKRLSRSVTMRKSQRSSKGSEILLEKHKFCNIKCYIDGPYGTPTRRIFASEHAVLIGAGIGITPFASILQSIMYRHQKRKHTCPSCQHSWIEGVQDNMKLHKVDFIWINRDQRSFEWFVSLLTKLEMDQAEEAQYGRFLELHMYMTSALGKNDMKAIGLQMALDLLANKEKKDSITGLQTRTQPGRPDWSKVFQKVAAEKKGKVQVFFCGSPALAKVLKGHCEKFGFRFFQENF

Row | Compound | composite z-score [1] | z-score [2] | z-score [3] | z-score [4] | z-score [5] | composite z-score [6] | composite z-score [7] | composite z-score [8] | composite z-score [9] | composite z-score [10] | z-score [11] | composite z-score [12] | z-score [13] | z-score [14] | z-score [15] | z-score [16] | z-score [17] | z-score [18] | z-score [19] | z-score [20]
1 | CS(=O)(=O)CCOC(=O)C1=CC(CCCO)=CC(c2ccc(CN3CCCC3)cc2)N(Cc2cccc(OC(F)(F)F)c2)C=C1C(=O)OCCS(C)(=O)=O (stereo not given) | 0.531 | -1.42 (inactive) | 4.41 (inactive) | 4.56 (inactive) | -0.0478 (inactive) | 0.812 | 0.259 | 0.907 | 1.33 | 0.798 | -0.804 (inactive) | 0.879 | 1.55 (inactive) | 0.942 (inactive) | 0.128 (inactive) | 0.577 (inactive) | 0.219 | -0.302 (inactive) | -0.764 (inactive) | -0.504
2 | CCOC(=O)C1=CC[C@@H](c2ccc(C(F)(F)F)cc2)N(S(=O)(=O)c2ccc(C)cc2)[C@H]1c1ccccc1 | 0.328 | -4.89 (inactive) | 1.43 (inactive) | 0.986 (inactive) | -0.052 (inactive) | 1.5 | 0.316 | 0.504 | 0.658 | 0.0252 | -0.734 (inactive) | 0.373 | 1.62 (inactive) | 1.61 (inactive) | 0.84 (inactive) | 0.828 (inactive) | -0.356 | 0.803 (inactive) | -0.658 (inactive) | -0.601
3 | C=CCC(OC(C)=O)[C@@H]1[C@@H](N(Cc2ccc(-c3cccc(C(F)(F)F)c3)o2)C(=O)c2cccc3ccccc23)c2cc(OCCCO)ccc2N1C(=O)Cc1ccc2ccccc2c1 (stereo not given in full) | -0.078 | -0.952 (inactive) | 0.318 (inactive) | 0.307 (inactive) | 0.848 (inactive) | -0.253 | 0.374 | 1.34 | -0.361 | 0.248 | -0.599 (inactive) | -0.147 | 0.877 (inactive) | -0.397 (inactive) | 1.31 (inactive) | -0.449 (inactive) | 0.359 | -2.15 (inactive) | -0.933 (inactive) | -1.04
4 | CCN(CC)c1ccc(N2CC=CC34O[C@@H]5C=CCOC(=O)[C@@H]5[C@H]3C(=O)N(CCCCCCO)[C@@H]4C2=O)cc1 (stereo not given in full) | -0.452 | -0.289 (inactive) | -0.593 (inactive) | -0.488 (inactive) | -1.57 (inactive) | -0.881 | -0.154 | 0.914 | 0.339 | -0.326 | 2.74 (inactive) | 0.176 | 2.21 (inactive) | 0.184 (inactive) | 0.404 (inactive) | -0.313 (inactive) | 0.411 | -0.262 (inactive) | 0.301 (inactive) | 1.17
5 | [N-]=[N+]=NCc1ccccc1[C@@H]1OC(c2ccc(OCCCO)cc2)=N[C@]1(CCS(=O)(=O)c1ccccc1)C(=O)N1CCCCC1 | 0.571 | -2.09 (inactive) | 0.406 (inactive) | 5.06 (inactive) | 0.243 (inactive) | 1.19 | 0.531 | 0.292 | 0.447 | -0.0529 | 0.323 (inactive) | 0.522 | 22.8 (active) | 7.3 (inactive) | 1.59 (inactive) | 1.06 (inactive) | 0.34 | 0.196 (inactive) | 1.19 (inactive) | 2
6 | COc1ccc(C(=O)Nc2cccc(CN3C(=O)[C@]4(O[C@H](CCn5cc(CCO)nn5)[C@@H]([Si](C)(C)c5ccc(OC)cc5)[C@@H]4C)c4ccccc43)c2)cc1 | 0.224 | -7.97 (inactive) | -0.0511 (inactive) | 0.963 (inactive) | -1.52 (inactive) | 0.38 | -0.0963 | 0.188 | 0.359 | 1.21 | -0.856 (inactive) | -0.0061 | 6.78 (inactive) | 2.29 (inactive) | 0.155 (inactive) | 1.7 (inactive) | -0.815 | -1.91 (inactive) | -0.0331 (inactive) | 2.87
7 | C=C(CCCC)/C(=C/C[C@H](OC(C)=O)c1ccc(OCCO)cc1)c1cnc2ccccc2c1 | 0.0824 | -1.76 (inactive) | -0.829 (inactive) | 2.59 (inactive) | 1.08 (inactive) | 0.535 | -0.0087 | 1.27 | 0.671 | 1.8 | 0.621 (inactive) | 0.0999 | 22 (active) | 6 (inactive) | 1.23 (inactive) | 1.04 (inactive) | -0.1 | -2.53 (inactive) | -0.429 (inactive) | -2.06
8 | COC(=O)[C@@]1(Cc2ccc(OC)cc2)[C@H]2c3cc(C(=O)N4CCCC4)n(Cc4nc5ccccc5[nH]4)c3C[C@H]2CN1C(=O)c1ccccc1 | 0.704 | -2 (inactive) | 0.848 (inactive) | -0.182 (inactive) | 0.147 (inactive) | 1.78 | 0.802 | 0.0984 | 1.7 | -0.245 | -0.945 (inactive) | 0.388 | 6.92 (inactive) | 1.2 (inactive) | 2.04 (inactive) | 1.03 (inactive) | -0.0242 | -0.034 (inactive) | -0.0265 (inactive) | -3.27
9 | CN(C)CCCCCCNC(=O)[C@@H]1C[C@@H]2C(=O)N[C@@H](CCCC[N+](C)(C)C)C(=O)N2[C@@H]1c1ccc(O)cc1 | 0.133 | -0.217 (inactive) | 0.0162 (inactive) | 0.155 (inactive) | -0.0457 (inactive) | -0.253 | -0.589 | 0.659 | 0.771 | 1.66 | -0.3 (inactive) | -0.612 | 1.59 (inactive) | -0.375 (inactive) | -0.604 (inactive) | 0.0077 (inactive) | -0.607 | -1.47 (inactive) | -0.773 (inactive) | -1.4
